From PubChem BioAssay AID1508600 (Functional Genomics Laboratory (NCATS/FGL), 2020)
The campaign covered roughly 53,000 sequences. About 3,700 (7%) were called active. This is one part of a sample in which actives are shown more often than they occur.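 Rule for the calls: active = gene knockdowns whose robust z-score for IL-1 alpha signal is at least 2 or at most -2, so actives lie on both sides; inactive = the rest.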

test: Components of the Cytosolic LPS Sensing Pathway: Gene Identification via Genome-wide siRNA Screen; settings: RAW264.7 macrophages, IL-1a HTRF, actives lie on both sides, screened at 100 nM (by protocol), cells primed 5 h with Pam3CSK4 first;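 note: robust z of the log signal after scaling to non-targeting control siRNA wells of the plate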
How it was run: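 Knockdown: 100 nM siRNA, 48h, RAW264.7. Stimulation: Pam3CSK4 5 h, then LipidA via TransIT-TKO 24 h. Output: supernatant IL-1a HTRF, negative-control-normalized, log robust z-score; viability by CellTiter-Glo.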

Sequence	z-score
CCGCCAGACCUUCAUUACCTT against Chia1	-0.515 (inactive)
GGUGACUGGUUUGUUGCUUTT against Pstk	-1.39 (inactive)
GGAGCUCAUGGAAAUCUGUTT against Pfpl	0.446 (inactive)
GGAGUGUGUGCUUUUAAAATT against Rabggta	0.248 (inactive)
GGAAAUGGUAAUUUUCAGUTT against Slc25a36	-0.242 (inactive)
GCUAGGUGAUCAGAGAACUTT against Nsl1	0.222 (inactive)
GGUUAAUAAUGCGACAGCATT against Rbfox1	0.00257 (inactive)
GCCAGUAAGGAAUUCAACUTT against C3	-1.29 (inactive)
GCUAUUGCUCGCAUCAAUGTT against Prps1l1	0.989 (inactive)
GGCCUAAUCGAAAUGUGGCTT against Trim12a	0.515 (inactive)
GGUUUUCCUGUUCAAUUCUTT against Olfr586	2.4 (active)
GGUCUUCUACAACUCGGAATT against Sgpp1	-0.146 (inactive)
GGUUGAUCGUGUCAUGUAGTT against Poc1b	0.0595 (inactive)
GGUCUCAUAGAGUGUUACUTT against Anapc7	4.38 (active)
GGAUCAUCAACCAUCUAAUTT against Srsf7	-1.11 (inactive)
CCAUCGGGAUUGACUAUGGTT against Dnajc27	-0.878 (inactive)
CCAAAUGACAGCUAUGGCCTT against Gtf2ird2	-0.312 (inactive)
GCGGGAGAAGCUAAUGAAATT against Ndufs5	2.21 (active)
GGCAUCCUUGAGCUUUAAATT against Nufip2	-0.0213 (inactive)
GCUUUAAAUAGAGACUAUCTT against Sox30	1.15 (inactive)
GGACAUGGUACCACAGGAGTT against Tenm4	0.643 (inactive)
GGAGUACGAAUUCCUCACUTT against Arhgdib	-0.0475 (inactive)

Sequence	z-score
GGAACGUGAAUCUACAGCATT against Tex43	-2.73 (active)
CCUCUUAUAUGCAUGUGGCTT against Olfr410	-2.13 (active)
GGCCAUUUUGGAUCAUACATT against Actl6a	-1.06 (inactive)
GGAAGAUGACAACUUAUCUTT against Abcc8	-0.854 (inactive)
GGGACAAUUAGAAAGACAUTT against Mtif2	0.982 (inactive)
GCAUUUCAAUCGCACGUUUTT against Gal3st2	-0.893 (inactive)
GGGACUAUGACAAAACAGCTT against Atad2	0.0122 (inactive)
GCAGCCAAGUGGGUAACUUTT against Nicn1	0.474 (inactive)
CCUAAAGAAGGUCUAUGCCTT against Tmbim6	-0.0538 (inactive)
GCUGCACGCACUGAUCAAGTT against Tjap1	1.02 (inactive)
GGAUAAAGCAUCAGACAAATT against Hmgn1	-0.202 (inactive)
CGCACAUGUAGUUAAUAAATT against Iqcg	-0.96 (inactive)
GGAGGAUGAGGAUUUUGAUTT against Spsb3	2.16 (active)
CGUGUGCAAAGAAGCUAAATT against Mdm2	1 (inactive)
GGAUAAAAAUCACCCACUGTT against Vwa8	0.21 (inactive)
GGACUACGUAUUUUCCCUGTT against Cyc1	-0.39 (inactive)
GGACUACAUGCUCACGUUATT against Ccm2	2.07 (active)
GGGAAAGCAUCGUAGACUCTT against Eid2	0.0738 (inactive)
GGGUGUUUUUAAGUGUCCCTT against Zfp574	0.475 (inactive)
GGACACUAUGCAAUCACCCTT against Rnf216	-0.481 (inactive)
GCGAGCUUUAACCUUUCCATT against Olfr1028	-2.49 (active)
GGAAAUAAAGUGAGUUUUGTT against Etaa1	4.95 (active)

Sequence	z-score
CCCAAAAUACAUCAUCAAUTT against Psmc2	-0.444 (inactive)
CCUUAUACCAUAGAGAACATT against Bfar	1.14 (inactive)
GCUGACUGCCAAGGAUUUUTT against Ogn	-0.135 (inactive)
GCCGUUUACCUUAGUCUGUTT against Cyb5rl	0.00283 (inactive)
GGGUAUCUGAUUUAUAAGCTT against Mageh1	-0.371 (inactive)
GGACCAAGGAUGUUCGCUUTT against Cnr2	1.14 (inactive)
GUUCCACAAAGACCAUCAGTT against Olfr134	0.679 (inactive)
GGUAUUCCAAUAACUGUACTT against Fip1l1	-0.269 (inactive)
GGGAUUCAGAGUCAAGAUUTT against Thpo	-0.275 (inactive)
GGAGAUUGAGAACACAAGCTT against Hipk2	2.37 (active)
CCAAAUCGCUUCACAUAAUTT against Atp6v1g2	-1.1 (inactive)
GCACGUCCAUUCUGCUUUCTT against Smco4	2.4 (active)
GGAUUUAAAUCACCUGUAATT against Tdpoz1	-0.864 (inactive)
GGAGAACCAUAAUAAGAGUTT against Tnfrsf26	-2.88 (active)
CCCACCUUCAAGCAAGAACTT against Ifnk	-2.51 (active)
CCCUGAGAUAGGCAAUGUGTT against Tceanc2	-1.57 (inactive)
GAUUUUCCUCUACUGUCCUTT against U90926	-0.532 (inactive)
GGGAGUUUCCAGAUGUUUUTT against Gclm	0.0729 (inactive)
GGGCUUGAUUGUGAAAGAATT against Tlr12	-1.82 (inactive)
GGAUAUGCUCAGAGGUUUUTT against Pex11g	2.2 (active)
CCUCAUCGAUGCACUACCCTT against Lrfn4	-0.338 (inactive)
GGGAGGUGCAGAUAGGAUUTT against Csrp1	0.912 (inactive)

Sequence	z-score
GUCAUCACAAGUCAAGAAGTT against Prol1	-1.25 (inactive)
GGAUCAUCACUACUACAAUTT against 4932415M13Rik	2.37 (active)
GUAUCAUGACAGCUGUUUUTT against Olfr519	-0.254 (inactive)
GGGCUAUUAAAUGAUUUCATT against Pax1	5 (active)
GGGCAACUUUGAUUAAUCATT against Hsd3b7	1.02 (inactive)
GGUCAGAAAUUCUAAGUUGTT against Gpatch2	1.09 (inactive)
GGACCUGGUUCAGGUAUCATT against Col6a3	-2.17 (active)
GCAGUUGGGUUGGUAACUATT against Ash1l	0.101 (inactive)
CCCAUACUAAAAUUGUUGATT against Adam29	0.253 (inactive)
GGAAUGCUAUCAGAGAAGATT against Zmym5	-0.0365 (inactive)
GGUCUUCUAAGAAAUUUUGTT against Fmnl2	0.407 (inactive)
GGUGUACCCUGAAUUUGAATT against Wdr62	-1.67 (inactive)
CGAAGAAAACCAUAAGGACTT against Bdnf	-0.876 (inactive)
GGUAGCUUAGAGGACUAACTT against Cidec	-1.78 (inactive)
GGUCCAUCAGGAAAAUCAATT against Obox6	0.0445 (inactive)
CCUAGAUUCUCCAAACUAATT against D630029K05Rik	-0.238 (inactive)
GGUUUGAAUGUCACCGGCATT against Defb29	-1.22 (inactive)
CCAUAAAUCACUCAGUUUGTT against Adad1	0.222 (inactive)
GGAUUAAGUGGUCAAAUGATT against Ugt2b36	-0.62 (inactive)
GCCCUAUCUACGAUGAAAATT against Scamp2	-0.197 (inactive)
GGAGGGAGUAUCCAUGUCATT against Nr2c2	0.209 (inactive)
GGUGAUAAAGCUAUGUAUUTT against Ccn2	0.147 (inactive)

Sequence	z-score
GGGAUAUCUAAUCAAAACCTT against St8sia5	-0.131 (inactive)
GCCAGCGACCUUUAGUACATT against Cmtm1	2.08 (active)
GGCCAUUUACAAGAUGGUUTT against Hpca	-0.619 (inactive)
CCUUAAAAGUAACCACUGUTT against Slc6a6	2.38 (active)
GGAAGGAGGAAAAGUAGGUTT against Peli1	-0.00852 (inactive)
GGUUGGACUGACUAUCCAUTT against Olfr984	1.02 (inactive)
GGCUAUUGAGCUCUUUGUCTT against Qpctl	-0.661 (inactive)
GGUGUUCUUUGACAGUGCCTT against Atp5d	0.107 (inactive)
GGCUAAACUGAAGGAAUUCTT against Fkbp10	0.875 (inactive)
CCAAUGAUAGACUUUAUACTT against Adgrv1	-0.252 (inactive)
CCACUCAUUGUUCAUGGAATT against Olfr1490	0.798 (inactive)
GGACUUCACAAUCUCUUUCTT against Hck	-0.11 (inactive)
GGCCAACCUGGAGAACUUGTT against Atp6v1c2	0.441 (inactive)
GGCCUGUAGUCAAUGGAAATT against Magi2	-0.382 (inactive)
CCCAGGUGAGGAUUGAUAATT against Rit2	0.667 (inactive)
GGCACAUGGAGUGGACAAGTT against Blvrb	3.2 (active)
GGGAAUAUGACUGAAUAUATT against Ss18	-1.05 (inactive)
CCGGAAAUUUCUGAUGGAGTT against Eif4ebp1	2.19 (active)
GCAUUUGAAUCGACUACAGTT against Vti1b	0.691 (inactive)
GGCCAGGUAACUCUUACAATT against Trpv1	1.12 (inactive)
